Laboratory results taken from PubChem BioAssay (NCI).
This is part of a sample that, as a whole, favours compounds with a hit. Of some 79,000 tested, about 15% had one in any assay. No stated cut-off is given here; in the data, active means growth inhibition above about 70%; inactive means the rest.

Columns and labels:
[1] = NCI Yeast Anticancer Drug Screen. Data for the rad50 strain (AID 155);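 further: 0% = growth of vehicle-only cultures of the same strain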; settings: S. cerevisiae rad50 strain growth inhibition; at 50.0 µM; stronger effect = higher value
Method in brief: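 Compounds were tested on a yeast strain with an engineered DNA damage repair alteration; the reported value is growth inhibition normalised to vehicle treatment.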

[2] = NCI Yeast Anticancer Drug Screen. Data for the mec2-1 strain (AID 157); settings: S. cerevisiae mec2-1 strain, at 50.0 µM, stronger effect = higher value
Method in brief: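 Cells of the genetically defined mec2-1 yeast strain are incubated with test compound. Inhibition of growth is calculated against vehicle-treated controls.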

[3] = NCI Yeast Anticancer Drug Screen. Data for the sgs1 mgt1 strain (AID 161);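 further: 0% = growth of cultures given vehicle only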; settings: S. cerevisiae sgs1 mgt1 strain, at 50.0 µM, stronger effect = higher value
Method in brief: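 Read-out: growth inhibition vs vehicle controls. Cells: mutant yeast strain deficient in DNA damage repair.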

[4] = NCI Yeast Anticancer Drug Screen. Data for the cln2 rad14 strain (AID 165);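 further: 0% = growth equal to vehicle treated cultures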; settings: S. cerevisiae cln2 rad14 strain, at 50.0 µM, stronger effect = higher value
Method in brief: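 The screen exposed genetically defined yeast (cln2 rad14) to test compounds and scored growth inhibition relative to vehicle-treated controls.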

[5] = NCI Yeast Anticancer Drug Screen. Data for the mlh1 rad18 strain (AID 175); settings: S. cerevisiae mlh1 rad18 strain growth inhibition; at 50.0 µM; stronger effect = higher value
Method in brief: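 Compound-treated yeast growth, normalised to vehicle controls. Strain bears defined DNA repair mutations.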

[6] = NCI Yeast Anticancer Drug Screen. Data for the bub3 strain (AID 167); settings: S. cerevisiae bub3 mutant strain, at 50.0 µM, stronger effect = higher value
Method in brief: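 Growth of a checkpoint-deficient yeast mutant is measured after compound exposure. Values represent inhibition relative to vehicle.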

Measured: growth inhibition

CCNC(=S)NCC
inactive: [1] -11.2% | [2] -28.8% | [3] 20.6% | [4] 6.7% | [5] 17.5%

CC1=C2N3C[C@@H](n4c(=O)n(C)c(=O)n43)C23CCC1n1c(=O)n(C)c(=O)n13
inactive: [1] -7.1% | [2] -0.85% | [3] 17.9% | [4] 7% | [5] -9.95%

CCOC(=O)Cc1nnc2n(-c3ccccc3)c(=O)c3ccccc3n12
inactive: [1] -23.6% | [2] -15.3% | [3] -21.7% | [4] 11.8% | [5] -74.2%

CCOC(=O)C(C)OC(=O)C(C)OC(C)=O (stereo not given)
inactive: [1] 4.7% | [2] 23.8% | [3] 17.1% | [4] 9.4% | [5] -7.7%

c1ccc(-c2nc(-c3ccccc3)c(-c3ccccc3)[nH]2)cc1
inactive: [1] -0.85% | [2] 28.1% | [3] 12.2% | [4] 11.2% | [5] -36.2%

CCOC(=O)CSc1[nH]c2nc(C)nc(Cl)c2c1C#N
inactive: [1] -20.7% | [2] 8.3% | [3] -5.2% | [4] -6.65% | [5] 16.6%

O=Nc1ccc(Br)cc1
inactive: [1] -8.2% | [2] 0.35% | [3] -11.7% | [4] 5.8% | [5] -7.5%

CCCCCCCCCCCCCCC(=O)OCCN(C)C
inactive: [1] -3.6% | [2] -18% | [3] 1.45% | [4] -18.2% | [5] -10.1%

CC1=CC2=C(C(N)=O)C(=O)OC2(C)C(c2ccccc2)C1 (stereo not given)
inactive: [1] -19.9% | [2] -6.75% | [3] 4.65% | [4] 7% | [5] 5.7%

Cc1ccc(Nc2nnc(Nc3ccc(C)cn3)c3ccccc23)nc1
inactive: [1] -10.7% | [2] -12.4% | [3] -4.55% | [4] -18.8% | [5] -7.95%

CC(=O)NC(Cc1cc(I)c(OC(C)=O)c(I)c1)C(C)=O (stereo not given)
inactive: [1] 5.45% | [2] 7.1% | [3] 0.7% | [4] 14.6% | [5] -18.4%

CCC(CC)C(=O)NC(O)C(Cl)(Cl)C(C)Cl (stereo not given)
inactive: [1] 3.8% | [2] 27.1% | [3] 0.55% | [4] 20.3% | [5] 14.6%

CCCCCCCCCCCCCCCCCC(=O)[O][Al][O]C(C)C
inactive: [1] -38.1% | [2] -35% | [3] -10.8% | [4] 4.55% | [5] -14.9%

C=C(C)C1CC/C(C)=C/CC[C@]2(C)O[C@H]2CC/C(COC(C)=O)=C\[C@@H]1O (stereo not given in full)
inactive: [1] -7.9% | [2] -8.7% | [3] 2.2% | [4] 3.65% | [5] -54.6%

Cc1ccc(-c2n[nH]c(=O)n2N2C(=O)C=CC2=O)cc1
inactive: [1] -9.05% | [2] -20.6% | [3] -26.3% | [4] -1.2% | [5] -59.9%

C/C=C(/C)C(C#N)(CCC)C(=O)OCC (stereo not given)
inactive: [1] 5.9% | [2] -12.4% | [3] -8.7% | [4] 3% | [5] 11.3%

CC(=O)OCC1OC(n2nc(C#N)c(C#N)n2)C(OC(C)=O)C1OC(C)=O (stereo not given)
inactive: [1] 37.9% | [2] -3% | [4] 8.05% | [6] -5.85% | [5] 1.15%

CC(C)(O)CCC(C)(C)O
inactive: [1] 60.3% | [2] -19.1% | [4] -25.9% | [6] 0.5% | [5] 45.2%

c1ccc(Cn2cccc2N=Nc2ccccc2)cc1
inactive: [1] 26.4% | [2] 2.8% | [4] 6.8% | [6] -4% | [5] 14.3%

CCOP(=O)(c1ccccc1)C(C)C (stereo not given)
inactive: [1] -7.85% | [2] -0.5% | [4] -40% | [6] -0.65% | [5] -0.2%

COC(=O)N/N=C(/CC1(O)C(=O)Nc2ccc([N+](=O)[O-])cc21)c1ccccc1 (stereo not given)
inactive: [1] 48.3% | [2] 34.2% | [4] -3.2% | [6] 0.35% | [5] 40.8%

N=c1ccn(CC(O)COc2ccccc2)cc1 (stereo not given)
inactive: [1] -11.8% | [2] -13.8% | [4] 10.6% | [6] 2.75% | [5] 9.55%

CN(C)CCCn1cnc2cc(Cl)c(Cl)cc21
inactive: [1] 0.2% | [2] -6.4% | [4] -0.8% | [6] 9.95% | [5] -0.15%

CC(C)c1ccc(/C=C2/C=C(c3ccc4ccccc4c3)OC2=O)cc1
inactive: [1] -9.25% | [2] -1.7% | [4] -3.75% | [6] -17.8% | [5] -18.9%
